We go through 16 sequences from publication PMC5700166.

Holding throughout (experiment): protein-binding microarray (PBM); PBM: ~300 nM protein, 6 mM HEPES pH 7.8, 80 mM KCl, 0.5 mM EDTA, 0.5 mM EGTA, 6% glycerol, 35 ng/ul poly-dIdC, 1% milk, 1 h, room temperature; Ap Aiptasia and Nv Nematostella (sea anemones) / Co Capsaspora / Aq Amphimedon (sponge) / Dm Drosophila / Hu human; RHD is the Rel homology domain; high values mean tight binding
What all share (details): dsDNA, one strand shown

The target in one assay is T1, GST-Ap-NF-kB RHD (Exaiptasia pallida (Aiptasia), UniProt A0A913YAJ5 2-422).
T1 sequence: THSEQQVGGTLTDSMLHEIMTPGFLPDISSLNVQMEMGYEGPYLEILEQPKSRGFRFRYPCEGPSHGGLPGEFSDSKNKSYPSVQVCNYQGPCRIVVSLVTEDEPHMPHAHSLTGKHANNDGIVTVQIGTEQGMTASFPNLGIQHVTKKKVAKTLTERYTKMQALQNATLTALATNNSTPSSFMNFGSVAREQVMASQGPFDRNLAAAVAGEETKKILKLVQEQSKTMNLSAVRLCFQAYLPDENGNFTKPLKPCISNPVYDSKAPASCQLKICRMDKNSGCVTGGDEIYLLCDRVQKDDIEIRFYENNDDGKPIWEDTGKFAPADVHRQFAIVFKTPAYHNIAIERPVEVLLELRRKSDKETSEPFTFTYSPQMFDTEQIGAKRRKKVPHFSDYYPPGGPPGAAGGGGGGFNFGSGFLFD

The target in assay [1] is T2, GST-Nv-NF-kB (Cys allele) (Nematostella vectensis, UniProt E5G601 2-411).
T2 sequence: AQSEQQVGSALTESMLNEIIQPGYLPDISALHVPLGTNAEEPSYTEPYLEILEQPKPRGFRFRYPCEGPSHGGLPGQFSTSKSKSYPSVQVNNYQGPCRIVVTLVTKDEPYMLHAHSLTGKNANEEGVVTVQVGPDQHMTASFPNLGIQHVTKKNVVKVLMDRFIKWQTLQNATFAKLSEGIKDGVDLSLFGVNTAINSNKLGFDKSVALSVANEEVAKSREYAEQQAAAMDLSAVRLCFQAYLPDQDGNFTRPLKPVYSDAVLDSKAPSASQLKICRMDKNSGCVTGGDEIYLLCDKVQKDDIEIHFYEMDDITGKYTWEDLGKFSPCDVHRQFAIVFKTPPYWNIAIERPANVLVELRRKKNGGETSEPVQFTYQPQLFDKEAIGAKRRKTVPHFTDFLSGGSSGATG

The next assay deals with T3, GST-Co-NF-kB (Capsaspora owczarzaki, UniProt F1ARL5 200-546).
T3 sequence: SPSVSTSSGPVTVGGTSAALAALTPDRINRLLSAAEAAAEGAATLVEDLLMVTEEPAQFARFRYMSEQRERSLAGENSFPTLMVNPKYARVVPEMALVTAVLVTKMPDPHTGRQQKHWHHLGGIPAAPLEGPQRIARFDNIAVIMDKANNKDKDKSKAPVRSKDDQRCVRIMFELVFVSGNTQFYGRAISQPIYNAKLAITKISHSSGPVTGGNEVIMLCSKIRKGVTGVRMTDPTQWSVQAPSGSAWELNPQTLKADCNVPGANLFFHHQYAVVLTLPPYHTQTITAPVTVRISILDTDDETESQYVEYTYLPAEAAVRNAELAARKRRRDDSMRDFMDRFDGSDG

The target in the next assay is T4, GST-Dm-Relish (Drosophila melanogaster, UniProt Q94527 99-473).
T4 sequence: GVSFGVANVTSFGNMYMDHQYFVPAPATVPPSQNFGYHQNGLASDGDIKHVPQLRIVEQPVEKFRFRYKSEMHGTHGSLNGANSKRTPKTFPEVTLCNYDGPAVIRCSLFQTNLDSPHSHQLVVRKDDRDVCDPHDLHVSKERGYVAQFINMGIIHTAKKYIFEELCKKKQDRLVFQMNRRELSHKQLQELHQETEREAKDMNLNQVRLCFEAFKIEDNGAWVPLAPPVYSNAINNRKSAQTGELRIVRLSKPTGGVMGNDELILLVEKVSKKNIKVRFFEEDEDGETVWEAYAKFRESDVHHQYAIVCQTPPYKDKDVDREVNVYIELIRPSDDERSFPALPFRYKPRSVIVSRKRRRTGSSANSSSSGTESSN

Another assay deals with T5, GST-Aq-NF-kB (Amphimedon queenslandica, UniProt A9Y5G7 2-389).
T5 sequence: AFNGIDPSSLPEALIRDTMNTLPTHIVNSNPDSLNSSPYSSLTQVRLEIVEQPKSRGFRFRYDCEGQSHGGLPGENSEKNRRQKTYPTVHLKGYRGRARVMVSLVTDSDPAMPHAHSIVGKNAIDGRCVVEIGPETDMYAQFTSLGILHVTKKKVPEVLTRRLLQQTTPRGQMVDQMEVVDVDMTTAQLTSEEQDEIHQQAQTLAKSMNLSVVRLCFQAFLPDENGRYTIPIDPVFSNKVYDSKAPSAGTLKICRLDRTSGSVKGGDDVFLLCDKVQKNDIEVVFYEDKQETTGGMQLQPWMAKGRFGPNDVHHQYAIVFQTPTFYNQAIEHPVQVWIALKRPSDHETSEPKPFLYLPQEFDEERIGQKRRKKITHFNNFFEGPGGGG

Regarding “CCGATTAACATCAGGGACAACCCTGATGTTAATCGGGTCTTGATTCGCTTGACGCTGCTG”, the binding signal came out at 3.42 z-score in the assay with GST-Ap-NF-kB RHD; 4.16 z-score in assay [1]; 1.06 z-score in the assay with GST-Co-NF-kB; 3.09 z-score in the assay with GST-Dm-Relish; 5.59 z-score with GST-Aq-NF-kB.

On to “CCGATTAACATCAGGGTATTACCTGATGTTAATCGGGTCTTGATTCGCTTGACGCTGCTG”, for which the binding signal worked out at 4.39 z-score in the assay with GST-Ap-NF-kB RHD; 6.02 z-score in assay [1]; 1.57 z-score in the assay with GST-Co-NF-kB; 5.28 z-score in the assay with GST-Dm-Relish; 7.69 z-score with GST-Aq-NF-kB.

“CCGATTAACATCAGGGAGTTCCATGATGTTAATCGGGTCTTGATTCGCTTGACGCTGCTG”: the binding signal in the assay with GST-Ap-NF-kB RHD is 2.73 z-score; in assay [1] it was 3.31 z-score; in the assay with GST-Dm-Relish, 4.43 z-score; in the assay with GST-Aq-NF-kB it was 4.38 z-score.

Regarding “CCGATTAACATCAGGAAGACCCCTGATGTTAATCGGGTCTTGATTCGCTTGACGCTGCTG”, the binding signal was determined as 3.9 z-score with GST-Ap-NF-kB RHD, 3.08 z-score in assay [1], 3.8 z-score with GST-Dm-Relish and 5.31 z-score with GST-Aq-NF-kB.

For the sequence “CCGATTAACATCAAGGACTTCCCTGATGTTAATCGGGTCTTGATTCGCTTGACGCTGCTG”, the binding signal turned out to be 2.9 z-score with GST-Ap-NF-kB RHD, 3.39 z-score in assay [1], 6.91 z-score in the assay with GST-Dm-Relish and 5 z-score with GST-Aq-NF-kB.

“CCGATTAACATCACGGAAAGCCCTGATGTTAATCGGGTCTTGATTCGCTTGACGCTGCTG”: the binding signal with GST-Ap-NF-kB RHD came to 1.02 z-score; in assay [1], 1 z-score; in the assay with GST-Dm-Relish, 2.9 z-score; with GST-Aq-NF-kB, 4.35 z-score.

For “CCGATTAACATCACCAAAACCCCTGATGTTAATCGGGTCTTGATTCGCTTGACGCTGCTG”, the binding signal with GST-Ap-NF-kB RHD turned out to be 4.76 z-score; in assay [1], 3.55 z-score; in the assay with GST-Co-NF-kB it was 1.32 z-score; with GST-Dm-Relish, 6.02 z-score; with GST-Aq-NF-kB it was 3.55 z-score.

Take “CCGATTAACATCAGGTACTTCCATGATGTTAATCGGGTCTTGATTCGCTTGACGCTGCTG”: the binding signal amounted to 2.51 z-score with GST-Ap-NF-kB RHD, 2.6 z-score in assay [1], 5.93 z-score with GST-Dm-Relish and 2.23 z-score in the assay with GST-Aq-NF-kB.

In the case of “CCGATTAACATCAGGGGTTCCACTGATGTTAATCGGGTCTTGATTCGCTTGACGCTGCTG”, the binding signal came to 2.77 z-score with GST-Ap-NF-kB RHD, 2.46 z-score in assay [1], 5.79 z-score with GST-Dm-Relish and 3.97 z-score in the assay with GST-Aq-NF-kB.

Take “CCGATTAACATCAGGAAATGCCCTGATGTTAATCGGGTCTTGATTCGCTTGACGCTGCTG”: the binding signal was determined as 1.98 z-score with GST-Ap-NF-kB RHD, 3.05 z-score in assay [1], 1.68 z-score with GST-Dm-Relish and 5.41 z-score with GST-Aq-NF-kB.

On to “CCGATTAACATCATCCGGGAAAATGATGTTAATCGGGTCTTGATTCGCTTGACGCTGCTG”, for which the binding signal came out at 2.01 z-score with GST-Ap-NF-kB RHD; 3.79 z-score in assay [1]; 4.53 z-score with GST-Co-NF-kB; 1.58 z-score with GST-Dm-Relish; 2.54 z-score with GST-Aq-NF-kB.

With “CCGATTAACATCAGGACTATCCCTGATGTTAATCGGGTCTTGATTCGCTTGACGCTGCTG”, the binding signal with GST-Ap-NF-kB RHD worked out at 1.82 z-score; in assay [1] it was 2.61 z-score; with GST-Dm-Relish it was 1.48 z-score; in the assay with GST-Aq-NF-kB it was 5.97 z-score.

As for “CCGATTAACATCAGGGGTTTAACTGATGTTAATCGGGTCTTGATTCGCTTGACGCTGCTG”, the binding signal worked out at 2.44 z-score with GST-Ap-NF-kB RHD, 2.32 z-score in assay [1], 3.3 z-score with GST-Dm-Relish and 3.04 z-score with GST-Aq-NF-kB.

As for “CCGATTAACATCAAGAAATTACCTGATGTTAATCGGGTCTTGATTCGCTTGACGCTGCTG”, the binding signal was found to be 1.26 z-score with GST-Ap-NF-kB RHD, 2.74 z-score in assay [1], 3.19 z-score with GST-Dm-Relish and 2.27 z-score with GST-Aq-NF-kB.

With “CCGATTAACATCAGGTAATTCCATGATGTTAATCGGGTCTTGATTCGCTTGACGCTGCTG”, the binding signal was 1.26 z-score with GST-Ap-NF-kB RHD, 1.89 z-score in assay [1], 4.41 z-score with GST-Dm-Relish and 3.06 z-score in the assay with GST-Aq-NF-kB.

“CCGATTAACATCAATGGGAATTCTGATGTTAATCGGGTCTTGATTCGCTTGACGCTGCTG”: the binding signal was determined as 2.8 z-score with GST-Ap-NF-kB RHD; 4.72 z-score in assay [1]; 2.98 z-score with GST-Co-NF-kB; 4.26 z-score in the assay with GST-Dm-Relish; 3.51 z-score with GST-Aq-NF-kB.
